Source: PubChem BioAssay (EPA / NIEHS)
Some structures have more than one record in an assay (separate samples or runs), and their calls can disagree. Activity calls are given as the source filed them. How the source made its calls: active means hit-call score of the fitted dose curve at least 0.9, where 1 is the maximum; inactive means score below 0.9.

Biological target: Retinoic acid receptor alpha (Homo sapiens) (UniProt P10276)
Assay: ATG_DR5_RAR_CIS: Attagene CIS-FACTORIAL HepG2 Assay for human Retinoic Acid Receptor Alpha (RARE), DR5 submotif (AID 2282934);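 on AC50: reporter responds to endogenous RAR alpha beta and gamma in HepG2 not RARA alone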
Conditions: HepG2 Attagene cis-factorial RARE DR5 reporter, mRNA; actives raise or lower the signal
Procedure: ATG_CIS is a cell-based, multiplexed-readout assay that uses HepG2, a human liver cell line, with measurements taken at 24 hours after chemical dosing in a 24-well plate.ATG_DR5_RAR_CIS is one of 52 assay component(s) measured or calculated from the ATG_CIS assay. It is designed to make measurements of mRNA induction, a form of inducible reporter, as detected with fluorescence intensity signals by Reverse transcription polymerase chain reaction (RT-PCR) and Capillary electrophoresis technology.Data from the assay component ATG_DR5_RAR_CIS was analyzed into 1 assay endpoint. This assay endpoint, ATG_DR5_CIS, was analyzed with bidirectional fitting relative to DMSO as the negative control and baseline of activity. Using a type of inducible reporter, measures of mRNA for gain or loss-of-signal activity can be used to understand the reporter gene at the transcription factor-level as they relate to the gene RARA and RARB and RARG. Furthermore, this assay endpoint can be referred to as a primary readout, because this assay has produced multiple assay endpoints where this one serves a reporter gene function. To generalize the intended target to other relatable targets, this assay endpoint is annotated to the nuclear receptor intended target family, where the subfamily is non-steroidal.
Human liver HepG2 cells are transiently transfected with multiple reporter transcription units (MRTUs) in 6-well plates using FuGene 6 reagent (Roche; 3 ml FuGene/1 mg DNA). The MRTU constructs are regulated by a cis-regulating element (promoter). […] A major difference between the CIS and TRANS system is that in CIS activities of endogenous TFs are measured, whereas the TRANS assay evaluates changes in activities of exogenous, chimeric NR-Gal4 proteins. […] At the end of 24 hour incubation, total RNA was isolated using TriZol reagent (Invitrogen). The isolated RNA is then reverse-transcribed using oligo(dT) primer and Mo-MLV reverse transcriptase (Invitrogen) with DNAse I (Ambion) treatment for 30 min. The one-tenth of the produced cDNA was amplified by PCR using Taq DNA polymerase (Invitrogen) and two reporter sequence-specific primers. The PCR products were fluorescently labeled by primer extension with 6-arboxyfluorescein (6-FAM) 5'-labeled reporter sequence-specific primer (2 min at 95 C, 20 s at 68 C and 10 min at 72 C) and these products were digested with 5U of HpaI (New England Biolabs) for 2h at 37 C. The fragments were purified using Qiaquick PCR columns (Qiagen), analyzed on an ABI 3130xL genetic analyzer (Applied Biosystems) with peak positions identified by using a set of X-rhodamine (ROX)-labeled MapMarker1000 molecular weight standards (BioVentures). The raw capillary electrophoresis data was processed using Attagraph software (Attagene).

Chain of Retinoic acid receptor alpha (Homo sapiens) (P10276 whole entry, looked up): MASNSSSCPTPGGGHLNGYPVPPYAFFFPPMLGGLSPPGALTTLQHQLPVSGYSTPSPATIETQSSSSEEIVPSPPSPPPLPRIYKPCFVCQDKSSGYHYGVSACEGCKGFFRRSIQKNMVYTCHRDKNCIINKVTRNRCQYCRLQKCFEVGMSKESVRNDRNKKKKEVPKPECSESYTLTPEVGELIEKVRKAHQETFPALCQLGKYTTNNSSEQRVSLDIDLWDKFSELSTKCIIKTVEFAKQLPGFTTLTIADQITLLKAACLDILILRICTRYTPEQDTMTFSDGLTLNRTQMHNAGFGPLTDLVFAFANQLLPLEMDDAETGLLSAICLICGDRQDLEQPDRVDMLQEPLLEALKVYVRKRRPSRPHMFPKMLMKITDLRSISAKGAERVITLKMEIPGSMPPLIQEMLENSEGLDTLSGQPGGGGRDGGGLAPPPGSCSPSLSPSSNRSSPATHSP

Structure (SMILES) | outcome | AC50
O=C1c2ccccc2C(=O)N1CCc1noc(-c2ccc(CN3CCCCCC3)s2)n1 | inactive | 
Cc1cc2c(cc1C(F)(F)F)N(C(=O)Nc1ccc(Oc3cccnc3C)nc1)CC2 |  | 967 nM (active)
CCCCCCCCOc1ccc(C(=O)c2ccccc2)c(O)c1 | inactive | 
NC(=O)c1nc(-c2cccc(-c3cc(F)ccc3OCC(F)(F)C(F)(F)F)c2)n[nH]1 | inactive | 
c1ccc(C[n+]2cccc3ccccc32)cc1 | inactive | 
Cc1ccc(C(C)C)cc1 | inactive | 
CC1=CC(=O)/C(=C(/C)O)C(=O)O1 | inactive | 
CC1(C)NC(=O)N(c2ccc([N+](=O)[O-])c(C(F)(F)F)c2)C1=O | inactive | 83 nM (active)
OCCO | inactive | 
CCCCCCCC[Si](OCC)(OCC)OCC | inactive | 69200 nM (active)
COc1cc(C(=O)NC2CCN(C)CC2)ccc1Nc1ncc2c(n1)N(C1CCCC1)CC(F)(F)C(=O)N2C |  | 510 nM (active)
C[C@]12CC[C@@H]3c4ccc(O)cc4CC[C@H]3[C@@H]1CC[C@H]2O | inactive | 5920 nM (active)
CN(C)C(=O)C1(N2CCCCC2)CCN(CC[C@@]2(c3ccc(Cl)c(Cl)c3)CN(C(=O)c3ccccc3)CCO2)CC1 | inactive | 
CCCCCCCCCC(=O)O | inactive | 
CC(C)(O)c1ccc(CNC(=O)c2cccnc2Oc2ccc3nonc3c2)cc1 | inactive | 
Cc1c2ccccc2c(C)c2c1ccc1ccccc12 |  | 53300 nM (active)
O=C(O)Cc1cc(I)c(Oc2ccc(O)c(I)c2)c(I)c1 | inactive | 
Clc1ccccc1C(c1ccccc1)(c1ccccc1)n1ccnc1 | inactive | 
O=c1[nH]sc2ccccc12 | inactive | 

Structure (SMILES) | outcome | AC50
CC(C)(C)c1csc(-c2cc3cc(OCc4ccccc4CC(=O)O)ccc3o2)n1 | inactive | 
COc1cccc([C@H](O)C2CCN(CCc3ccc(F)cc3)CC2)c1OC | inactive | 
O=c1ccc2ccccc2o1 | inactive | 
CCO[Si](CCCNC(N)=O)(OCC)OCC | inactive | 
Cc1oc2c(NC(=O)c3c(Cl)cccc3Cl)cccc2c1C(C)(C)O |  | 3060 nM (active)
CCN(Cc1cccnc1)C(=O)c1cccc(Cl)c1[C@]1(C)C(=O)N(Cc2ccc(OC)cc2OC)c2ccc(Cl)cc21 |  | 293 nM (active)
CCN(Cc1cccc(S(=O)(=O)O)c1)c1ccc(C(=C2C=CC(=[N+](CC)Cc3cccc(S(=O)(=O)O)c3)C=C2)c2ccccc2S(=O)(=O)[O-])cc1 | inactive | 
c1ccc2n[nH]nc2c1 | inactive | 
CC(C)(C)c1cc(/C=C2\SC(N)=NC2=O)cc(C(C)(C)C)c1O | inactive | 
CCCCCCCCCCCCO | inactive | 
O=C(O)c1ccccc1-n1cc(C(=O)O)c(=O)c2cc(Nc3c(F)cc(F)cc3Cl)c(Cl)cc21 | inactive | 
Oc1ccc2ccccc2c1 | inactive | 
O=C(O)Cn1c(=O)n(Cc2ccc(Br)cc2F)c(=O)c2ccc(Cl)cc21 | inactive | 
O=C(Nc1ccc(Cl)cc1)Nc1ccc(Cl)c(Cl)c1 | inactive | 
COc1ccc2cc(S(=O)(=O)N[C@H](CC(=O)N[C@H](Cc3ccc(CN4[C@H](C)CCC[C@@H]4C)cc3)C(=O)N(C)C(C)C)c3ccc4c(c3)OCO4)ccc2c1 | inactive | 
c1ccc2ccccc2c1 | inactive | 
CCCCCCCCOC(=O)c1cc(O)c(O)c(O)c1 | inactive | 
Cc1occc1C(=O)Nc1ccc(C(=O)N2CCC(F)(F)/C(=C\C(=O)N3CCC(N4CCCCC4)CC3)c3ccccc32)cc1 | inactive | 
